Shown are actives, neighbours in structure and some others; about 21% of the full set was active somewhere.
CYP2C9 act – human CYP2C9 activators, primary screen, biochemical, luminescence; Cytochrome P450 2C9 (Homo sapiens), P11712; recombinant CYP2C9, luciferin-H conversion; active compounds read high; factor 1 = untreated enzyme, 0 = blocked; activation factor at 5 µM; 96,000 tested, 1.4% active; AID 1024, 2008;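 active = activation factor of 2 or more for CYP2C9 at a 5 µM dose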;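 also: 0 = sulfaphenazole-blocked wells and 1 = vehicle-only wells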
Target sequence (P11712 whole entry, looked up): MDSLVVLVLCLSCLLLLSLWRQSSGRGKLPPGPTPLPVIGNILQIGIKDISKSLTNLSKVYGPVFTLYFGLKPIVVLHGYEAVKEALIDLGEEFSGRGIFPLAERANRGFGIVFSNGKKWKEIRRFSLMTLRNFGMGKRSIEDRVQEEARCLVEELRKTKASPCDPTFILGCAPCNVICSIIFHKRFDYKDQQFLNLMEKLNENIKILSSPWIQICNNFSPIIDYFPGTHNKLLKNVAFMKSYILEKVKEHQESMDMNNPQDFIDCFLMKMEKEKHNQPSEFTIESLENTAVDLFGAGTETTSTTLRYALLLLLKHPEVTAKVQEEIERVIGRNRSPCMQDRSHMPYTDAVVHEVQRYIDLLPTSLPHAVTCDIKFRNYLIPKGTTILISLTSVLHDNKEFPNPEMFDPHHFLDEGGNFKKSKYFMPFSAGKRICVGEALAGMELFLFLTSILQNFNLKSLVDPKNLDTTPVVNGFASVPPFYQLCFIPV
MRP resist rev – reversal of MRP1-mediated doxorubicin resistance, primary screen, H69AR cells, doxorubicin co-treatment; H69AR cells + 2 uM doxorubicin, CellTiter-Glo, 72 h; AID 602, 2007; 85,000 tested, 0.04% active; differential viability (reversal), % at 10 µM;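 active = viability drop by adding the cancer drug above about 55%, with treated viability meeting a 40% cutoff, limit read from the data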;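 also: viability without doxorubicin minus viability with 2 µM doxorubicin for each compound; larger differential means the compound sensitizes cells more to doxorubicin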
CYP2C9 inh – blockers of cytochrome P450 2C9 activity – biochemical, luminescence, ADME assay, primary screen. 96,000 tested, 20% active. inhibition, % at 5 µM. CYP2C9 Supersomes, luciferin-H conversion. AID 777, 2007;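 active = blocking of liver enzyme CYP2C9 beyond about 50% at 5 µM, limit read from the data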
CYP2C19 act – human CYP2C19 activators, primary screen, biochemical, luminescence. Cytochrome P450 2C19 (Homo sapiens), P33261. recombinant CYP2C19, luciferin-H EGE luminescence; active compounds read high; 0 = fully inhibited enzyme, 1 = untreated enzyme. activation factor at 5 µM. 96,000 tested, under 10 active. AID 1025, 2008;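 active = activation factor of at least 2 at 5 µM in the primary screen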;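 also: 0 = wells with 2.5 mM tranylcypromine and 1 = vehicle-only wells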
MRP-1 activ – H69AR viability gain despite doxorubicin, primary screen, MRP-1 activator project, H69AR cells, CellTiter-Glo | viability rescue | viability increase, % at 10 µM | 140,000 tested, 0.61% active | AID 799, 2007;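 active = viability gain under doxorubicin at or above a set limit, the compound median plus 3 SD, cut at about 4.7% in these data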;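 also: MRP-1 overexpressing cells given doxorubicin 25 µM after compound pretreatment; 18-22 h compound pretreatment then 72 h with doxorubicin before readout; 0% = doxorubicin-only wells and 100% = vehicle-treated cells without doxorubicin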
CYP2C19 inh – blockers of cytochrome P450 2C19 activity – biochemical, luminescence, ADME assay, primary screen; P33261; CYP2C19 Supersomes, luciferin-H EGE luminescence, 30 min; inhibition, % at 5 µM; 96,000 tested, 21% active;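 active = CYP2C19 inhibition above a set limit at 5 µM in the primary screen, cut at about 50% in these data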;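 also: plate controls were negative control wells for no effect and 2.5 mM tranylcypromine positive control for full effect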
Numbers without * were called inactive; . = not tested or not shown.

SMILES	CYP2C9 act	MRP resist rev	CYP2C9 inh	CYP2C19 act	MRP-1 activ	CYP2C19 inh
CC(C)n1cc(C(=O)c2cc(Br)ccc2O)cc(C#N)c1=O	0.1	12.8	88.5*	0	-3.2	97.7*
Cc1cccc(OCc2nnc(SCc3cc(=O)n4cc(Br)ccc4n3)o2)c1	0.1	19.9	89.5*	0.1	-3.9	91.7*
COc1ccc(NC(=O)NC(C)c2ccncc2)cc1OC (stereo unspecified)	0.4	4.7	59.5*	0.8	-3.7	20.8
Cc1cc(C)c(S(=O)(=O)N2CCCOC2CNC(=O)C(=O)NCc2ccco2)c(C)c1 (stereo unspecified)	.	.	.	.	-1.9	.
Cc1sc2ncnc(OCC(=O)c3ccc(S(=O)(=O)N4CCCC4)cc3)c2c1C	0.3	-15.7	68.7*	0.3	-1.1	73.4*
COc1ccccc1CNS(=O)(=O)c1cccc(S(=O)(=O)N2CCOCC2)c1	1.2	.	-19.3	0.8	-1.5	15.5
CC(C)/C=N/NC(=O)c1ccc(Cl)cc1	.	.	.	.	-1.2	.
CC(C)CN(CC(C)C)c1nnc(NC(=O)Cn2c(=O)oc3ccccc32)s1	1	8.0	0.9	1	1.2	0.1
C=CCn1c(COc2ccccc2F)nnc1SCC(=O)c1c[nH]c2ccccc12	.	.	.	.	-3.4	.
Cc1ccccc1-n1nc(C)c2cc(C(=O)N3CCN(S(=O)(=O)c4ccc(Cl)cc4)CC3)sc21	0.3	-12.8	65.5*	0.5	-3.2	46.9
CCOC(=O)C1CCN(C2CC(=O)N(c3ccc(OCC)cc3)C2=O)CC1 (stereo unspecified)	.	5.5	.	.	0.1	.
FC(F)(F)c1cccc(Cn2nnnc2-c2cccc(C(F)(F)F)c2)c1	0.5	.	54.0*	0.1	-2.3	92.5*
N#Cc1nc(-c2cccc3ccccc23)oc1NCCN1CCOCC1	0.8	-5.0	22.2	0.7	-1.6	28.3
CCc1nc2ccccc2n1Cc1ccccc1OC	0.3	12.1	65.4*	0	-2.0	96.5*
CCOC(=O)CNC(=O)CSc1nnc(Cn2cnc3ccccc32)n1C	1	.	-2.8	1.1	0.2	-10.0
CCOC(=O)c1ccc2c(c1)nc(SCC(=O)N1CCCCC1)n2CC	0.1	2.7	87.7*	0.2	-1.1	77.5*
COc1cccc(CSc2nc3ccccc3cc2C=O)c1	0.4	.	64.1*	0.7	-5.6	25.2
Cc1nc2ccccn2c1C(=O)N=Nc1c(O)n(CCC(C)C)c2ccccc12	.	.	.	.	-2.5	.
CCCCS(=O)(=O)/C=C\C1C2C=CC(C2)C1S(=O)(=O)CCCC (stereo unspecified)	0.5	-0.1	52.5*	0.2	-1.2	76.0*
CCCC(=O)Nc1cccc(NC(=O)c2ccc3c(c2)OCCO3)c1	0.6	2.9	36.3	0.4	-1.4	59.1*
COc1ccc(CNC(=O)Cn2nc(C(F)(F)F)c3c2CCC3)cc1	3*	-1.2	-202.8	0.8	-1.0	18.2
CCN(C(=O)c1cnc(N2CCN(c3ncccn3)CC2)c2ccccc12)c1cccc(Cl)c1	0.2	-39.8	84.8*	0	-2.2	97.2*
O=C1C(Cl)=C(Nc2ccccc2O)C(=O)N1CCc1ccccc1	.	.	.	.	-2.5	.
O=C(NCS(=O)(=O)c1ccccc1)c1ccccc1	0.9	11.7	11.9	0.3	-0.1	70.3*
COC(=O)/C(=C\c1ccc([N+](=O)[O-])o1)NC(=O)c1ccccc1	1.2	.	-18.3	0.8	-5.2	15.7
SMILES	CYP2C9 act	MRP resist rev	CYP2C9 inh	CYP2C19 act	MRP-1 activ	CYP2C19 inh
O=C(NC1CCCc2ccccc21)C1CCCN(S(=O)(=O)c2cnc[nH]2)C1 (stereo unspecified)	0.4	1.3	59.7*	0.1	0.5	91.6*
CCOc1cc(S(=O)(=O)n2nc(C)cc2C)ccc1F	0.8	.	16.0	0.3	0.2	72.6*
CSc1ccc(/C=N/NC(=O)CN2CCN(Cc3ccc(C)cc3)CC2)cc1	.	.	.	.	-1.9	.
COc1ccc(OCC(=O)N2CCN(c3cccc(Cl)c3)CC2)cc1	0.7	0.7	32.1	0.5	-1.4	46.7
O=C(CSc1nc2ccccc2o1)Nc1nc(-c2ccccc2)c(-c2ccccc2)s1	.	.	.	.	-1.2	.
Cc1ccccc1NC(=S)N(C)C1(c2ccccc2Cl)CCCCC1=O (stereo unspecified)	0.8	13.2	16.4	0.3	-1.9	69.2*
O=C(CCc1nc(-c2ccccc2)no1)NCc1cccnc1	0.5	8.7	50.9*	1	-1.9	1.9
CCOc1ccc(S(=O)(=O)Nc2ccccc2C(=O)N/N=C/c2c(OC)ccc3ccccc23)cc1	.	.	.	.	-0.3	.
O=C(c1ccc(COCC(F)(F)F)o1)N1CCCCCC1	1	3.2	3.7	0.5	-1.1	50.9*
CN(C(=O)CSc1nnc(-c2ccco2)o1)C1CCCCC1	1.1	29.3	-9.2	1	-0.3	1.8
COc1cc2ncnc(NCc3ccccc3C)c2cc1OC	0.8	.	22.0	0.7	-1.7	32.8
CC(C)(C)C1=Nn2c(nnc2C2CCCCC2)SC1	0.6	-3.8	45.0	0.3	-0.8	67.5*
CCOC(=O)c1cnn(CCOC(=O)c2cccs2)c1NC(=O)c1cccs1	0.1	-7.3	85.7*	0.2	-4.3	75.2*
O=C(c1ccc2c(c1)OCO2)N1CCc2ccccc2C1	0.8	-4.4	15.7	0	-2.1	100.0*
O=C(/C=C/c1ccco1)NCC1(c2ccccc2)CCCC1	.	.	.	.	-1.8	.
Cc1ccc(S(=O)(=O)N2CCOCC2)cc1C(=O)NCc1cccnc1	1.1	.	-9.4	0.7	-0.1	27.8
COc1ccc(-c2nnc(CSc3nc4ccccc4c(=O)n3CC(C)C)o2)cc1OC	0	-21.2	96.6*	0.1	-1.3	91.8*
CCC(=O)NCCc1nc2ccccc2n1Cc1ccccc1	.	-0.4	.	.	-2.1	.
CC(=O)N(c1ccc(N(C(C)=O)S(=O)(=O)c2cccs2)cc1)S(=O)(=O)c1cccs1	0.3	-7.9	73.2*	0.8	-0.7	21.5
CC(=O)Nc1ccccc1OC(C)C(=O)NC(C)c1ccc(F)cc1 (stereo unspecified)	.	.	.	.	-0.5	.
COCCNC(=O)C1(C)Oc2ccccc2NC1=O (stereo unspecified)	0.9	6.1	11.2	0.9	-0.2	9.5
Cc1ccc(-n2nnnc2SCC(=O)N2CC(=O)Nc3ccccc32)cc1	1.5	.	-47.8	0.5	-2.4	51.5*
COc1cc(C2C(C#N)=C(N)OC3=C2C(=O)CC(C)(C)C3)ccc1OC(=O)N1CCOCC1 (stereo unspecified)	0.5	2.5	53.6*	0.9	-1.1	11.6
NC(=O)CSc1nnnn1-c1ccc2c(c1)OCCO2	.	8.4	.	.	-1.2	.

Screening results: PubChem BioAssay, several laboratories
